Screening results (PubChem BioAssay)
Gal4-VP16 FLuc – counter-screen for ROR gamma inhibitors: Gal4-VP16 reporter; Potency, µM (doses to about 53.6 µM), usual class: inhibitors; Drosophila S2 Gal4-VP16 UAS-luciferase, luminescence, 20 h; AID 2546; 3.5% of 310,000 active;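 note: Gal4-VP16 expression switched on by copper sulfate through the metallothionein promoter; nearly all actives have a fitted effect of over 50% in size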
ATXN2 expr inh – ATXN2 expression inhibition | HEK-293 ATXN2-luciferase reporter, luminescence, 24 h | Potency, µM (series often up to 57 µM), usual class: inhibitors | 0.72% of 360,000 active | AID 1745845; note: nearly all actives have a fitted effect of over 55% in size
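qHTS (up to 57 uM final) was run with 24 h compound exposure of reporter cells at 37 °C. Each well was multiplexed: SteadyGlo luminescence measured ATXN2-luciferase expression after a fluorogenic Gly-Phe-AFC viability readout (25 uM final).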
HepG2 viability – HepG2 cytotoxicity, counter-screen for TGF-b inhibitors. HepG2 CAGA-GFP viability, ATP luminescence, 18 h. Potency, µM (top dose mostly 46.1 µM), most hits filed as cytotoxic. 0.76% of 410,000 active
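HepG2 CAGA-GFP cells (1000/well, DMEM with 1% FBS) received compound, then TGF-beta at 500 pg/mL final, and were incubated 18 hours at 37 degrees C. Viability was read by CellTiter-Glo luminescence. Media-only wells were set as complete cell-killing and DMSO as no toxicity.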
S2 tox – viability counter-screen for ATXN expression inhibitors; Potency, µM (titrated, usually from 56.7 µM), usual class: cytotoxic; S2 cells (HEK-293 line with an ATXN2-luciferase reporter) viability, CellTiter-Fluor protease fluorescence, 24 h; 0.49% of 400,000 active; note: nearly all actives have a fitted effect of over 40% in size
TGFb inhibitor – inhibitors of TGF-b signaling; HepG2 CAGA-GFP TGF-b/SMAD3 reporter, GFP fluorescence, 18 h; TGF-beta stimulated, 500 pg/mL final; Potency, µM (doses to about 46.1 µM), most hits filed as inhibitors; 1.2% of 410,000 active; note: nearly all actives have a fitted effect of over 65% in size
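HEPG2 CAGA-GFP cells (1000/well, DMEM with 1% FBS) were pre-incubated 2 h at 37 degrees C, given compound by pin tool, then stimulated with TGF-beta at 500 pg/mL final for 18 h before per-cell GFP fluorescence imaging.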
RORg inh – blocks mouse ROR gamma transcriptional activity; P51450; Drosophila S2 Gal4-RORgamma UAS-luciferase reporter, 20 h; Potency, µM (top dose mostly 53.6 µM), hits mostly inhibitors; 5.4% of 310,000 active; note: nearly all actives have a fitted effect of over 60% in size
Target sequence (P51450 whole entry, looked up, the tested form may be a part): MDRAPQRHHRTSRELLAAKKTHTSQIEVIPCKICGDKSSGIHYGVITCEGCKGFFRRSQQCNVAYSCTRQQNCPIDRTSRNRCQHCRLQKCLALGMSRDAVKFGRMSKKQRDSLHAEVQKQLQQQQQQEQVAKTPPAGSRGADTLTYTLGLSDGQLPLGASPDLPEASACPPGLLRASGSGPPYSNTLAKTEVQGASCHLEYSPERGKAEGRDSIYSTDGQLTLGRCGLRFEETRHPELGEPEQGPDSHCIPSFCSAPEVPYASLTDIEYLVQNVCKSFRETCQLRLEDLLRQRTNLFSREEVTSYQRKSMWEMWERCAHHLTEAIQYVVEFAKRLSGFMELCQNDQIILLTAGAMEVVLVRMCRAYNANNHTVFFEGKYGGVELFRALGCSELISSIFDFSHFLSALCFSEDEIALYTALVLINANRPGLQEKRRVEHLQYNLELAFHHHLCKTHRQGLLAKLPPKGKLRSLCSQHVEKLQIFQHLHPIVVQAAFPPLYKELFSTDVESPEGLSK
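Drosophila S2 cells stably expressing Gal4-DBD/mouse RORγ fusion under metallothionein promoter plus UAS-luciferase; compound 1 h, then 700 uM CuSO4 induction for 20 h at ambient temperature; inhibition read as reduced luminescence.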
Of the large screens only hits and unclear results are named; the others gave an inactive call; ! = repeats disagree. Sampled rows, rich in hits. Any-hit rate of the full collection: about 6.1%. Calls come from the whole dose curve; as a rule, active = well fitted curve in the direction sought with a large enough effect; inconclusive = small, poorly fitted or top-dose-only effect, or another doubt; inactive = no such curve, though single readings can be large; an effect the other way counts as inactive or inconclusive.

O=C(N/N=C/c1ccccn1)c1cccc(NC(=O)c2ccccc2Cl)c1	none
CCC(C)NC(=S)NNC(=O)c1ccncc1 (configuration not stated)	Gal4-VP16 FLuc 12.6µM, RORg inh 3.16µM
CCc1nc2ccc(C(=O)Nc3cc(-c4ccccc4)ccc3OC)cn2c1N(C)CCC(C)C	ATXN2 expr inh inconclusive, S2 tox inconclusive, TGFb inhibitor inconclusive (no result: Gal4-VP16 FLuc, RORg inh)
CCN(CC)S(=O)(=O)c1cccc(C(=O)N/N=C/c2cccc(O)c2O)c1	ATXN2 expr inh inconclusive, TGFb inhibitor inconclusive
O=C(NCCc1ccccc1)c1ccc([N+](=O)[O-])cc1	Gal4-VP16 FLuc inconclusive, RORg inh 7.9µM
COc1ccc(-n2c(=O)c3c4c(sc3n3c(=S)[nH]nc23)CCCC4)cc1	Gal4-VP16 FLuc 12.6µM, RORg inh 7.94µM
O=C(CN1Cc2ccccc2OC(c2ccsc2)C1)N1CCN(Cc2ccc3c(c2)OCO3)CC1 (configuration not stated)	none (no result: Gal4-VP16 FLuc, ATXN2 expr inh, HepG2 viability, TGFb inhibitor, RORg inh)
CCc1cccc(NC(=O)CCn2nc(C)cc2C)c1	none (no result: Gal4-VP16 FLuc, RORg inh)
Cc1cccc(OCCCCCn2ccnc2)c1C	Gal4-VP16 FLuc inconclusive, RORg inh inconclusive
COc1cc(/C=C/C(=O)c2ccc(C)c([N+](=O)[O-])c2)cc(OC)c1O	Gal4-VP16 FLuc inconclusive, ATXN2 expr inh inconclusive, TGFb inhibitor 12.6µM, RORg inh inconclusive
N/C(=N\c1nc2ccccc2o1)NC(=O)c1ccc(Cl)cc1	Gal4-VP16 FLuc inconclusive, RORg inh 10µM
CC(=O)Nc1ccc(S(=O)(=O)NCc2ccccn2)cc1	none
Cc1ccc(NC(=O)CN(C)S(=O)(=O)c2ccc3c(c2)n(C)c(=O)c(=O)n3C)cc1F	none (no result: Gal4-VP16 FLuc, RORg inh)
C[C@@H](C[C@@H](O)[C@H](O)C(C)(C)O)[C@@H]1CC[C@]2(C)C3=CC[C@H]4C(C)(C)C(=O)CC[C@]4(C)[C@H]3CC[C@@]12C	Gal4-VP16 FLuc inconclusive, ATXN2 expr inh inconclusive, HepG2 viability 11µM, TGFb inhibitor 11µM, RORg inh 4.5µM (no result: S2 tox)
N#C/C(=C\c1ccccc1)C(=O)Nc1sc2c(c1C(N)=O)CCC2	none (no result: Gal4-VP16 FLuc, RORg inh)
C=CCn1c(SCC(N)=O)nnc1-c1cccc(Br)c1	none
O=C(N/N=C/c1cc([N+](=O)[O-])ccc1O)c1c[nH]c2ccccc12	Gal4-VP16 FLuc inconclusive, ATXN2 expr inh 14µM, TGFb inhibitor inconclusive, RORg inh 5µM
Cc1onc(-c2c(F)cccc2Cl)c1C(=O)Nc1nccs1	Gal4-VP16 FLuc inconclusive, RORg inh 12.6µM
COc1ccc(C(=O)Nc2nnc(SCc3cc(=O)c4cccc(F)c4[nH]3)s2)cc1	none (no result: Gal4-VP16 FLuc, ATXN2 expr inh, S2 tox, RORg inh)
CCc1ccc(C(C)NC(=S)NCc2ccc(F)cc2)cc1 (configuration not stated)	Gal4-VP16 FLuc 5.01µM, TGFb inhibitor inconclusive, RORg inh 2.24µM
CCOc1ccc(S(=O)(=O)NCC(c2ccco2)S(=O)(=O)c2ccc(C)cc2)cc1 (configuration not stated)	TGFb inhibitor inconclusive (no result: Gal4-VP16 FLuc, ATXN2 expr inh, S2 tox, RORg inh)
COCc1nnc(NC(=O)c2c(-c3c(Cl)cccc3Cl)noc2C)s1	Gal4-VP16 FLuc inconclusive, S2 tox inconclusive, RORg inh inconclusive
COc1ccc(C(=O)NCc2ccc3c(c2)CCN3C(=O)c2ccncc2)cc1	none (no result: Gal4-VP16 FLuc, ATXN2 expr inh, S2 tox, RORg inh)
O=C(NC(=S)Nc1nc2c(s1)CCCC2)c1ccccc1	Gal4-VP16 FLuc 0.631µM, RORg inh 0.562µM
O=C(NC1CCCCC1)C(c1cccnc1)N(C(=O)CCl)c1ccc(F)cc1 (configuration not stated)	Gal4-VP16 FLuc inconclusive, ATXN2 expr inh 4µM, S2 tox 6.3µM, TGFb inhibitor inconclusive, RORg inh 11µM
COc1c(Cl)cc(C(=O)Nc2cc(-c3nc4ccccc4[nH]3)ccc2C)cc1Cl	ATXN2 expr inh inconclusive, S2 tox 10µM, TGFb inhibitor inconclusive (no result: Gal4-VP16 FLuc, RORg inh)
Cc1nc(NC(=O)c2ccccc2)sc1-c1csc(NCc2ccco2)n1	Gal4-VP16 FLuc inconclusive, ATXN2 expr inh inconclusive, TGFb inhibitor inconclusive, RORg inh 20µM
C=CCNC(=S)N/N=C/c1cn(C)c2ccccc12	TGFb inhibitor inconclusive
C=CCSc1nnc(NC(=O)C23CC4CC(CC(NC(C)=O)(C4)C2)C3)s1	Gal4-VP16 FLuc 13µM
COC(=O)C(Cc1ccc(O)cc1)NC(=O)c1ccccc1 (configuration not stated)	Gal4-VP16 FLuc inconclusive, RORg inh 2.24µM
